Measured values reported in PubChem BioAssay AID1159580 (chemical genetic matrix, 2015).
“And” between values parts separate entries of the source, which are not always exact repeats. Equal entries are not always repeated. Out of some 5,500 compounds screened, about 2,000 (36%) were called active. Another 18% or so got no clear call; they are omitted. Rule as the data show it: active = normalized growth mostly below about 0.91 (no sharp cut-off); inconclusive = no clear call, values can overlap the other calls; inactive = mostly above about 0.92. The list shows a part of the results.

Assay: chemical genetic growth profiling, strain panel (AID 1159580);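 also: tested at 20 µM; growth read once vehicle control cultures reached saturation at 30 °C; 1 = growth at the plate median or of vehicle wells; lower values mean less growth of the strain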
Details: S. cerevisiae deletion strains, growth OD

Measured: normalized growth

CC(C(=O)O)c1ccc(-c2ccccc2)c(F)c1 (stereo unspecified)
inactive: locus YAL013W, strain DEP1, stronger effect = lower value 0.952 | locus YAL021C, strain ccr4, stronger effect = lower value 0.978 | locus YAL026C, strain drs2, stronger effect = lower value 0.949 | locus YAL030W, strain snc1, stronger effect = lower value 0.99 | locus YBL061C, strain skt5, stronger effect = lower value 1 | locus YBR009C, strain hhf1, stronger effect = lower value 0.984 | locus YBR021W, strain FUR4, stronger effect = lower value 0.936 | locus YBR023C, strain chs3, stronger effect = lower value 1.02 | locus YBR171W, strain sec66, stronger effect = lower value 0.968 | locus YBR229C, strain ROT2, stronger effect = lower value 0.993 | locus YBR231C, strain swc5, stronger effect = lower value 0.974 | locus YBR279W, strain paf1, stronger effect = lower value 1.01 | locus YCL011C, strain gbp2, stronger effect = lower value 1 | locus YCL016C, strain dcc1, stronger effect = lower value 1.02 | locus YCL029C, strain bik1, stronger effect = lower value 0.944 | locus YCL061C, strain MRC1, stronger effect = lower value 0.99 | locus YCL069W, strain vba3, stronger effect = lower value 0.99 | locus YCR088W, strain abp1, stronger effect = lower value 0.978 | locus YDL005C, strain med2, stronger effect = lower value 0.965 | locus YDL035C, strain GPR1, stronger effect = lower value 0.958 | locus YDL040C, strain nat1, stronger effect = lower value 0.995 | locus YDL074C, strain BRE1, stronger effect = lower value 0.959 | locus YDL101C, strain DUN1, stronger effect = lower value 1.01 | locus YDL192W, strain arf1, stronger effect = lower value 0.974 | locus YDR001C, strain nth1, stronger effect = lower value 0.977 | locus YDR069C, strain doa4, stronger effect = lower value 1.02 | locus YDR159W, strain sac3, stronger effect = lower value 0.913 | locus YDR162C, strain NBP2, stronger effect = lower value 0.936 | locus YDR195W, strain ref2 0.985 | locus YDR297W, strain sur2, stronger effect = lower value 0.992 | locus YDR318W, strain mcm21, stronger effect = lower value 0.979 | locus YDR334W, strain swr1, stronger effect = lower value 0.972 | locus YDR335W, strain msn5, stronger effect = lower value 1.01 | locus YDR388W, stronger effect = lower value 0.963 | locus YDR392W, strain spt3, stronger effect = lower value 0.748 | locus YDR502C, strain sam2, stronger effect = lower value 0.968 | locus YEL003W, strain gim4, stronger effect = lower value 0.967 | locus YEL037C, strain rad23, stronger effect = lower value 0.983 | locus YEL061C, strain CIN8 (second series), stronger effect = lower value 0.979 | locus YEL061C, strain CIN8, stronger effect = lower value 0.963 | locus YER015W, strain faa2, stronger effect = lower value 1 | locus YER016W, strain bim1, stronger effect = lower value 0.971 | locus YER110C, stronger effect = lower value 0.974 | locus YER111C, strain swi4, stronger effect = lower value 0.977 | locus YER155C, strain BEM2 (second series), stronger effect = lower value 0.979 | locus YER155C, strain BEM2, stronger effect = lower value 0.93 | locus YER167W, strain BCK2, stronger effect = lower value 0.974 | locus YFR010W, strain ubp6, stronger effect = lower value 0.997 | locus YGL086W, strain mad1, stronger effect = lower value 0.974 | locus YGL167C, strain pmr1, stronger effect = lower value 0.983 | locus YGL173C, strain kem1, stronger effect = lower value 0.968 | locus YGL227W, strain vid30, stronger effect = lower value 0.991 | locus YGL240W, strain doc1, stronger effect = lower value 0.953 | locus YGL248W, strain PDE1, stronger effect = lower value 1 | locus YGL253W, strain hxk2, stronger effect = lower value 0.98 | locus YGR135W, strain pre9, stronger effect = lower value 1.04 | locus YGR252W, strain gcn5, stronger effect = lower value 1.04 | locus YHR013C, strain ard1, stronger effect = lower value 1.05 | locus YHR027C, strain rpn1, stronger effect = lower value 0.994 | locus YHR079C, strain IRE1 (second series), stronger effect = lower value 0.959 | locus YHR094C, strain hxt1, stronger effect = lower value 0.951 | locus YHR129C, strain ARP1, stronger effect = lower value 0.99 | locus YHR142W, strain chs7, stronger effect = lower value 1.01 | locus YHR200W, strain rpn10, stronger effect = lower value 0.978 | locus YIL066C, strain RNR3, stronger effect = lower value 0.981 | locus YIL073C, strain SPO22, stronger effect = lower value 1.01 | locus YIR030C, strain dcg1, stronger effect = lower value 0.963 | locus YJL092W, strain hpr5, stronger effect = lower value 0.99 | locus YJL095W, strain BCK1 (second series), stronger effect = lower value 0.988 | locus YJL115W, strain asf1, stronger effect = lower value 0.982 | locus YJL129C, strain trk1, stronger effect = lower value 0.933 | locus YJL134W, strain LCB3, stronger effect = lower value 0.975 | locus YJL154C, strain vps35, stronger effect = lower value 0.984 | locus YJL164C, strain tpk1, stronger effect = lower value 0.992 | locus YJL166W, strain qcr8, stronger effect = lower value 1.01 | locus YJL168C, strain set2, stronger effect = lower value 0.959 | locus YJL187C, strain SWE1 (second series), stronger effect = lower value 0.989 | locus YJL187C, strain SWE1, stronger effect = lower value 0.985
1 (inactive) and 0.73 (active): locus YJL095W, strain BCK1, stronger effect = lower value
active: locus YDL185W, strain tfp1, stronger effect = lower value 0.869 | locus YDR101C, strain arx1, stronger effect = lower value 0.917 | locus YDR137W, strain rgp1, stronger effect = lower value 0.821 | locus YGL078C, strain dbp3, stronger effect = lower value 0.913 | locus YHR079C, strain IRE1, stronger effect = lower value 0.774 | locus YIL125W, strain kgd1, stronger effect = lower value 0.868
0.944 (inactive) and 0.704 (active): locus YHR030C, strain SLT2, stronger effect = lower value
